Active and inactive are the calls of the source.
Test: splicing luciferase reporter signal modulators, primary screen, spliceosome inhibition project, cell-based, HEK293, splice +/- reporter (AID 1101);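 further: HEK293 cells carrying a splicing-competent luciferase reporter gene; test concentration not given here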
Details: luminescence, 24 h, higher = more signal, called active from +8 up or from −8 down

z-score, inactive:
CC(C)(C)OC(=O)CC[C@]1(C(=O)N2CCCCC2)COC(c2ccc(OCCCO)cc2)=N1 -0.527
NC(=O)[C@H]1[C@@H]2C(=O)O[C@@H](c3ccccc3)[C@@H](c3ccccc3)N2[C@@H](c2ccc(O)cc2)[C@]12C(=O)Nc1ccc(C#CC3=CCCCC3)cc12 -1.67
CN1C(=O)[C@@]2(Cc3ccccc3)N=C(c3ccc(OCCCO)cc3)O[C@H]2c2ccccc21 -0.528
Cc1nc2cc(Br)ccc2c(=O)n1Cc1cccc(O)c1 -0.0746
Cc1ccc(N2C(=O)c3ccccc3[C@](C)(C(=O)NCc3ccccc3)[C@@H]2c2ccc(CO)cc2)nc1 -0.0691
CCCNC(=O)[C@@]1(Sc2ccc(C)cc2)CC(=O)N(C2CCCCC2)[C@@H]1c1ccc(CO)cc1I -0.703
COC(=O)[C@@]1(Cc2ccc(F)cc2)[C@H]2c3cc(C(=O)N(C)C)n(Cc4c(CO)[nH]cc(C)c4=O)c3C[C@H]2CN1C(=O)c1ccccc1 -0.73
O=C1C2C=CC(C(O)c3ccco3)N(Nc3ccccc3)C2C(=O)N1c1ccccc1 (stereo not given) 0.14
C=C(COC)C(=O)CC[C@H](OC(C)=O)c1ccc(OCCO)cc1 -1.5
COCCOC(=O)N1C(=O)[C@@]2(c3cc(C#CC4=CCCCC4)ccc31)[C@H](c1ccc(O)cc1)N1[C@H](c3ccccc3)[C@H](c3ccccc3)OC(=O)[C@H]1[C@@H]2C(=O)NC[C@H](O)c1ccccc1 -0.586
[N-]=[N+]=NC[C@H](Cc1ccccc1)NC(=O)c1ccccc1 -0.0894
COC(=O)[C@@]1(Cc2ccc(OC)cc2)[C@H]2c3cc(C(=O)N4CCCC4)n(Cc4ccc(OC(F)(F)F)cc4)c3C[C@H]2CN1C(=O)c1ccccc1 -0.886
CCC(CC)C(O)C1C=CC2C(=O)N(c3ccccc3)C(=O)C2N1Nc1ccc([N+](=O)[O-])cc1 (stereo not given) -0.16
COC(=O)C1N=C(c2ccc(OCCCO)cc2)N(c2ccccc2)O1 (stereo not given) -0.155
Cc1ccccc1C(O)C1C=CC2C(=O)N(c3ccccc3)C(=O)C2N1Nc1ccc([N+](=O)[O-])cc1 (stereo not given) -0.0433
COCC1=C2[C@@H](CCc3ccccc3)OB(O)C[C@@H]2[C@@H]2C(=O)N(C)C(=O)[C@@H]2C1 0.348
O=C1O[C@H](c2ccccc2)[C@H](c2ccccc2)N2[C@H]1[C@@H](C(=O)N1CCCCCCC1)[C@]1(C(=O)Nc3ccc(C#CC4(O)CCCCCC4)cc31)[C@H]2c1ccccc1OCCO -0.0867
CCOC(=O)C1=CC[C@@H](c2ccccc2)N(S(=O)(=O)c2ccc(C)cc2)[C@H]1c1cccc(OC)c1 -0.937
COc1cc(C(O)C2C=CC3C(=O)N(Cc4ccccc4)C(=O)C3N2n2cnnc2)cc(OC)c1OC (stereo not given) -0.696
COc1ccc([Si](C)(C)[C@@H]2[C@@H](CCn3cc([C@H](O)c4ccccc4)nn3)O[C@]3(C(=O)N(c4ccccc4)c4ccccc43)[C@H]2C)cc1 -1.18
COc1cc(NN2C(C(O)c3ccccc3)C=CC3C(=O)N(C)C(=O)C32)cc(OC)c1OC (stereo not given) -0.676
NC(=O)N1C(=O)C2C(C1=O)C1C=C(CCCO)C2C(C2CC2)N1Cc1cccc(OC(F)(F)F)c1 (stereo not given) 0.0948
O=c1cccc(-c2ccc(F)cc2)o1 0.362
CN(C)CCCCCCNC(=O)[C@@H]1C[C@@H]2C(=O)N[C@@H](CCCCN)C(=O)N2[C@@H]1c1ccc(O)cc1 -2.28
COCCOC(=O)N1C(=O)[C@@]2(c3cc(C#Cc4ccc(OC)cc4)ccc31)[C@H](C(=O)NC[C@H](O)c1ccccc1)[C@H]1C(=O)O[C@H](c3ccccc3)[C@H](c3ccccc3)N1[C@@H]2c1ccc(OCCO)cc1 -1.31
CC(C)C(=C=CC[C@@H](O)c1cccc(OCCO)c1)C[C@@H](O)c1ccccn1 0.111
C=C(CCCC)C(=O)CC[C@H](OC(C)=O)c1ccc(OCCO)cc1 -0.942
C=C(CCCC)/C(=C/C[C@H](OC(C)=O)c1ccc(OCCO)cc1)c1cc(C(=O)OC)ccc1OC 0.0591
COc1cc2c(cc1O)C(c1ccc(CN3CCCC3)cc1)N(C)CC2 (stereo not given) -0.00442
CC(C)[Si]1(C(C)C)OCc2cc(-c3ccc(-c4ccc(Cl)c(Cl)c4)o3)nc(CCc3ccccc3)c21 -2.1
[N-]=[N+]=Nc1ccccc1[C@@H]1OC(c2ccc(OCCCO)cc2)=N[C@]1(Cc1ccccc1)C(=O)NCc1ccccc1 0.459
C=C(C)[C@@H]1CC=C(C(O)C2C=CC3C(=O)N(c4ccccc4)C(=O)C3N2Nc2ccc(C#N)cc2)CC1 (stereo not given in full) 0.857
CCOC(=O)C1=C[C@@H](C(C)(C)C)N(S(=O)(=O)c2ccc(C)cc2)[C@H]1c1ccc(C)cc1 -0.598
CCOC(=O)C[C@H]1[C@H](OC(=O)c2ccccc2-c2ccccc2)[C@@H](NC(=O)c2ccccc2)c2cc(OCCCO)ccc2N1C(=O)c1ccccc1 0.0178
O=C1C2C=CC(C(O)C=Cc3ccc([N+](=O)[O-])cc3)N(Nc3ccccc3)C2C(=O)N1c1ccccc1 (stereo not given) 0.649

— PubChem BioAssay
